According to PubChem BioAssay (EPA / NIEHS):
Values joined by “and” are separate entries in the source; they are usually repeats but may differ in a detail not shown here. Equal entries are not always repeated. Records with an inconclusive call do not appear. The source holds several records for some structures; these can differ, active in one and inactive in another. Active and inactive are the calls of the source. How the source made its calls, unless noted: active means hit-call score of the fitted dose curve at least 0.9, where 1 is the maximum; inactive means score below 0.9.

What was measured:
[1] = biological target: Nuclear respiratory factor 1 (Homo sapiens) (UniProt Q16656); assay: ATG_NRF1_CIS: Attagene CIS-FACTORIAL HepG2 Assay for human Nuclear Respiratory Factor 1 (NRF1) Orphan Gene (AID 2282987); conditions: HepG2 NRF1 cis-element reporter, Attagene multiplex; actives raise or lower the signal
Summary of the method: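 Endogenous NRF1-driven reporter transcription in transfected HepG2 cells after 24 h treatment. Readout: RT-PCR products, 6-FAM labelled and resolved by capillary electrophoresis; changes fitted both directions relative to DMSO.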

[2] = ATG_NFI_CIS: Attagene CIS-FACTORIAL HepG2 Assay for human Nuclear Factor I (NFI) (AID 2282989); conditions: HepG2 cis-regulatory reporter, NFI response element transcription; actives raise or lower the signal
Summary of the method: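 Transient MRTU transfection of HepG2 → 24 h chemical dosing → total RNA, oligo(dT) RT → PCR, 6-FAM primer extension, HpaI cut → capillary electrophoresis. Endpoint fitted bidirectionally relative to DMSO.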

[3] = biological target: Myc proto-oncogene protein (Homo sapiens) (UniProt P01106); assay: ATG_Myc_CIS: Attagene CIS-FACTORIAL HepG2 Assay for human Myelocytomatosis (Myc) Proto-Oncogene Transcription Factor (AID 2282990); conditions: HepG2, Attagene cis-reporter transcription factor activity; actives raise or lower the signal
Summary of the method: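 Read-out: fluorescent reporter mRNA fragments resolved by capillary electrophoresis after RT-PCR. Human HepG2 liver cells carried transfected cis-element reporter units and were dosed for 24 h. Gain or loss of signal fitted relative to DMSO baseline.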

[4] = ATG_NRF2_ARE_CIS: Attagene CIS-FACTORIAL HepG2 Assay for human Nuclear Factor Erythroid 2 Related Factor 2 (NFR2) response to Antioxidant Response Elements (ARE) (AID 2282992); conditions: HepG2 Attagene ARE/NRF2 reporter, transcription factor activity; actives raise or lower the signal;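 on AC50: reporter mRNA level measured by RT-PCR and capillary electrophoresis fluorescence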
Summary of the method: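 Fluorescence intensity of reporter-specific cDNA fragments, separated by capillary electrophoresis, reflects mRNA induction in transfected HepG2 cells at 24 h. Activity is fitted bidirectionally, DMSO serving as baseline.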

[5] = ATG_Oct_MLP_CIS: Attagene CIS-FACTORIAL HepG2 Assay for human Octamer-Binding Transcription Factor (Oct) (AID 2282993); conditions: HepG2 Attagene cis-factorial Oct reporter, mRNA; actives raise or lower the signal
Summary of the method: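 Transient MRTU transfection of HepG2 → 24 h compound treatment → RNA isolation, reverse transcription, PCR → 6-FAM primer extension, HpaI digest → capillary electrophoresis. Activity fitted both directions against DMSO.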

[6] = biological target: Cellular tumor antigen p53 (Homo sapiens) (UniProt P04637); assay: ATG_p53_CIS: Attagene CIS-FACTORIAL HepG2 Assay for human p53 Transcription Factor (AID 2282994); conditions: HepG2 p53 cis-element reporter, Attagene mRNA; actives raise or lower the signal
Summary of the method: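 Transiently transfected HepG2 (multiple cis reporter transcription units); exposure 24 h; reporter RNA via RT-PCR, 6-FAM extension, 2 h HpaI digest at 37 C, CE detection; DMSO baseline.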

[7] = BSK_3C_VCAM1: BioMAP Diversity Plus: 3C Assay for Vascular cell adhesion molecule 1 (VCAM1) Biomarker Activity (AID 2282999); conditions: BioMAP 3C HUVEC, VCAM1 ELISA, cytokine-stimulated; actives raise or lower the signal
Summary of the method: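 HUVEC primary cells, 24 h compound exposure; VCAM-1 by ELISA; gain/loss of signal fitted bidirectionally vs DMSO baseline.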

[8] = BSK_4H_Eotaxin3: BioMAP Diversity Plus: 4H Assay for Eotaxin 3 Biomarker Activity (AID 2283000); conditions: primary human endothelial cells (HUVEC); actives raise or lower the signal
Summary of the method: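 Endothelial primary cells (human umbilical vein) exposed to compound for 24 h. ELISA detection of Eotaxin-3.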

[9] = read-out: Intercellular Adhesion Molecule 1 (ICAM1), ICAM1 (gene 3383); assay: BSK_3C_ICAM1: BioMAP Diversity Plus: 3C Assay for Intercellular Adhesion Molecule 1 (ICAM1) Biomarker Activity (AID 2283003); conditions: primary human endothelial cells (HUVEC); actives raise or lower the signal
Summary of the method: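 Chemicals are dosed onto primary human umbilical vein endothelium (3C system). After 24 h, ICAM-1 is measured by ELISA, and responses are fitted bidirectionally relative to DMSO.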

[10] = biological target: human Retinoic Acid Receptor beta (RARb), RARB (gene 5915) (UniProt P10826); assay: ATG_RARb_TRANS: Attagene TRANS-FACTORIAL HepG2 Assay for human Retinoic Acid Receptor beta (AID 2283004; active means hit-call score of the fitted dose curve at least 0.9, where 1 is the maximum)
Summary of the method: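 HepG2, transient MRTU transfection, NR–Gal4 chimera, 24 h treatment; RT-PCR plus CE fluorescence detection of reporter mRNA; gain of signal vs DMSO.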

[11] = BSK_3C_Proliferation: Cell Proliferation Assessment in the BioMAP Diversity Plus: 3C Assay (AID 2283006); conditions: primary human endothelial cells (HUVEC);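 on AC50: potency may reflect either rise or fall in cell number versus DMSO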
Summary of the method: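 Cells (human umbilical vein endothelial, sub-confluent) receive test chemical; after 48 h they are fixed in 10% trichloroacetic acid, stained with 0.1% SRB and read at 560 nm. Activity is referenced to DMSO, fitting increases and decreases.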

[12] = biological target: Peroxisome proliferator-activated receptor gamma (Homo sapiens) (UniProt P37231); assay: ATG_PPARg_TRANS: Attagene TRANS-FACTORIAL HepG2 Assay for human Peroxisome Proliferator-activated Receptor-gamma (PPARg) (AID 2283007; active means hit-call score of the fitted dose curve at least 0.9, where 1 is the maximum)
Summary of the method: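 After 24 h of chemical exposure, transfected HepG2 cells carrying PPARγ-Gal4 chimera reporter constructs are lysed for RNA. Reporter transcripts are measured by RT-PCR and capillary electrophoresis with fluorescent labelling, and gain of signal is fitted versus DMSO.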

[13] = biological target: Nuclear receptor subfamily 1 group I member 2 (Homo sapiens) (UniProt O75469); assay: ATG_PXR_TRANS: Attagene TRANS-FACTORIAL HepG2 Assay for human Pregnane X Receptor (PXR) (AID 2283008; active means hit-call score of the fitted dose curve at least 0.9, where 1 is the maximum)
Summary of the method: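 Transient HepG2 transfectants carrying multiplexed reporter transcription units; PXR activity read through a Gal4 chimera. 24 h exposure. RT-PCR/CE fluorescence; upward curve fit referenced to DMSO.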

[14] = biological target: human Retinoic Acid Receptor gamma (RARg), RARG (gene 5916) (UniProt P13631); assay: ATG_RARg_TRANS: Attagene TRANS-FACTORIAL HepG2 Assay for human Retinoic Acid Receptor gamma (RARg) (AID 2283009; active means hit-call score of the fitted dose curve at least 0.9, where 1 is the maximum)
Summary of the method: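 TRANS format measured activity of exogenous NR-GAL4 fusion (RARg) in transfected HepG2 liver cells after 24 h dosing. Induced reporter RNA was detected by RT-PCR/capillary electrophoresis fluorescence, analysed in the positive direction against DMSO.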

[15] = BSK_3C_uPAR: BioMAP Diversity Plus: 3C Assay for Urokinase-type plasminogen activator receptor (uPAR) Biomarker Activity (AID 2282998); conditions: BioMAP 3C HUVEC, uPAR biomarker ELISA; actives raise or lower the signal
Summary of the method: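 ELISA readout of uPAR on human vascular endothelium (umbilical vein primary cells), taken 24 h after chemical dosing. Increases and decreases are both fitted relative to DMSO vehicle.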

[16] = biological target: human Peroxisome Proliferator-activated Receptor alpha (PPARa), PPARA (gene 5465) (UniProt Q07869); assay: ATG_PPARa_TRANS: Attagene TRANS-FACTORIAL HepG2 Assay for human Peroxisome Proliferator-activated Receptor alpha (PPARa) (AID 2283001; active means hit-call score of the fitted dose curve at least 0.9, where 1 is the maximum;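 on AC50: potency for gain of reporter signal over DMSO so agonist or activator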)
Summary of the method: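 HepG2, transient MRTU transfection, 24 h treatment. RT-PCR → FAM labelling → capillary electrophoresis. Fit vs DMSO, positive direction.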

[17] = biological target: human Peroxisome Proliferator-activated Receptor delta (PPARd), PPARD (gene 5467) (UniProt Q03181); assay: ATG_PPARd_TRANS: Attagene TRANS-FACTORIAL HepG2 Assay for human Peroxisome Proliferator-activated Receptor delta (PPARd) (AID 2283002; active means hit-call score of the fitted dose curve at least 0.9, where 1 is the maximum)
Summary of the method: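 Read-out: reporter mRNA induction, quantified by fluorescent RT-PCR products resolved by capillary electrophoresis. Human HepG2 liver cells carried transiently transfected Gal4-UAS reporter constructs with chimeric NR-Gal4 fusions. Cells were dosed for 24 h; DMSO served as baseline.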

[18] = biological target: Retinoic acid receptor alpha (Homo sapiens) (UniProt P10276); assay: ATG_RARa_TRANS: Attagene TRANS-FACTORIAL HepG2 Assay for human Retinoic Acid Receptor alpha (RARa) (AID 2283005; active means hit-call score of the fitted dose curve at least 0.9, where 1 is the maximum)
Summary of the method: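 HepG2 transiently transfected with multiplex GAL4-UAS reporter units including a human RARa–GAL4 chimera; 24 h compound exposure. Reporter mRNA quantified by RT-PCR, 6-FAM labeling and capillary electrophoresis; gain of signal versus DMSO.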

[19] = BSK_3C_TissueFactor: BioMAP Diversity Plus: 3C Assay for Tissue Factor Biomarker Activity (AID 2282997); conditions: BioMAP 3C HUVEC, tissue factor biomarker readout; actives raise or lower the signal
Summary of the method: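 Cells used were primary human umbilical vein endothelial cells. They were dosed with chemical, and after 24 h Tissue Factor was quantified by ELISA. Curves were fitted bidirectionally with DMSO as baseline.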

[20] = ATG_NF_kB_CIS: Attagene CIS-FACTORIAL HepG2 Assay for human Nuclear Factor Kappa B (NF-kB) (AID 2282991); conditions: HepG2 Attagene cis-factorial NF-kB reporter mRNA; actives raise or lower the signal
Summary of the method: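 Readout is reporter transcript level, gain or loss versus DMSO, measured 24 h post-dose via RT-PCR, fluorescent labelling and capillary electrophoresis. Human HepG2 liver cells carried transiently transfected CIS reporter constructs reflecting endogenous factors.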

Measured: AC50

Chain of human Peroxisome Proliferator-activated Receptor alpha (PPARa), PPARA (gene 5465) (Q07869 whole entry, looked up): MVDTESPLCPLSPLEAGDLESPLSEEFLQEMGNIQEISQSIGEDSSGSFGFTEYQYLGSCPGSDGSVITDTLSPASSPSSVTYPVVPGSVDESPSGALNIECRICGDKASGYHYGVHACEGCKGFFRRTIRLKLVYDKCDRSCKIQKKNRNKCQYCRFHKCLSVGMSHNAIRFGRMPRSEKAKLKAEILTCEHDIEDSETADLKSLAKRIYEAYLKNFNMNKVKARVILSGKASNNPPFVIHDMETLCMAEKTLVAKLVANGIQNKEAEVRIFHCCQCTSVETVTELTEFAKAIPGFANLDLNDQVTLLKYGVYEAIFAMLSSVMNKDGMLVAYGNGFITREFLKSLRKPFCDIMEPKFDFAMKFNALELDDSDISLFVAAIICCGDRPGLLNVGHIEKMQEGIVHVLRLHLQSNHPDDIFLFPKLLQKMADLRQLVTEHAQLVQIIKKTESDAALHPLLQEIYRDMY
Chain of Nuclear respiratory factor 1 (Homo sapiens) (Q16656 whole entry, looked up): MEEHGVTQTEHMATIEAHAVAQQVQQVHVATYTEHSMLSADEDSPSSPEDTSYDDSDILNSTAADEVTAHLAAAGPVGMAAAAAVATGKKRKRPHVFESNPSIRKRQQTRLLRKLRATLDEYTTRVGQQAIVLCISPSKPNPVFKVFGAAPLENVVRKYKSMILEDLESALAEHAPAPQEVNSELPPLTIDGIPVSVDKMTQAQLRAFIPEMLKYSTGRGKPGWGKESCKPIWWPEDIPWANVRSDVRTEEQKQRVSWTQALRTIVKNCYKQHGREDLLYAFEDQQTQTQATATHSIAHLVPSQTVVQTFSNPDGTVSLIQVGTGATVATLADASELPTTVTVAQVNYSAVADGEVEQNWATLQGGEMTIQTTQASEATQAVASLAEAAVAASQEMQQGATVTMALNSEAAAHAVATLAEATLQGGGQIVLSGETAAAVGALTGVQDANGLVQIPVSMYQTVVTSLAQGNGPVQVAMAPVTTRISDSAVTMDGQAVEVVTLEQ
Chain of human Peroxisome Proliferator-activated Receptor delta (PPARd), PPARD (gene 5467) (Q03181 whole entry, looked up, the tested form may be a part): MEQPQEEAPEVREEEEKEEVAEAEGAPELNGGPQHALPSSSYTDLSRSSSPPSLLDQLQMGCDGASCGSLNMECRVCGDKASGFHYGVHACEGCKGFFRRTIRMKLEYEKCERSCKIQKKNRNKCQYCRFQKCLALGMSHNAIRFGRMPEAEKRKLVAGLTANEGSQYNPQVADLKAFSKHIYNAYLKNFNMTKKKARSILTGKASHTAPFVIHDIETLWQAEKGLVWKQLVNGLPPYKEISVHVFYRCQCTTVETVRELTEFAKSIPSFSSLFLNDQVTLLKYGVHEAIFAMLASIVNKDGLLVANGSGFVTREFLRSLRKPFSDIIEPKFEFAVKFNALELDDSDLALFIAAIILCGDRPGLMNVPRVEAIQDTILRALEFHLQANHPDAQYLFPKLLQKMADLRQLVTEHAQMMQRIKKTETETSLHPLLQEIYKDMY
Chain of Peroxisome proliferator-activated receptor gamma (Homo sapiens) (P37231 whole entry, looked up, the tested form may be a part): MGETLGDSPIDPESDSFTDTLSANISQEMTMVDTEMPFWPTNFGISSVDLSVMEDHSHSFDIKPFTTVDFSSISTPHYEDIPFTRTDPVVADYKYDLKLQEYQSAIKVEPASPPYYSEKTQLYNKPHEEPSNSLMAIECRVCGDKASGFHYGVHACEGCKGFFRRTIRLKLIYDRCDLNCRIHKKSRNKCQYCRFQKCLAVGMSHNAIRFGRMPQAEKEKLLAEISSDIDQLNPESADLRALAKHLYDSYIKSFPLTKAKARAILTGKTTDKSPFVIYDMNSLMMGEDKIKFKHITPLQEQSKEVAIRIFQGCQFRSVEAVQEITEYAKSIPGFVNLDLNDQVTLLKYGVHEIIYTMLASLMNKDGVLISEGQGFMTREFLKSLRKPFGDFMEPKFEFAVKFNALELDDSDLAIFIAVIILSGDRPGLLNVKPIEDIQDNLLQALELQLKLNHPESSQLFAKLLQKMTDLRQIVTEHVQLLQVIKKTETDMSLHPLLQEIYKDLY
Chain of Cellular tumor antigen p53 (Homo sapiens) (P04637 whole entry, looked up): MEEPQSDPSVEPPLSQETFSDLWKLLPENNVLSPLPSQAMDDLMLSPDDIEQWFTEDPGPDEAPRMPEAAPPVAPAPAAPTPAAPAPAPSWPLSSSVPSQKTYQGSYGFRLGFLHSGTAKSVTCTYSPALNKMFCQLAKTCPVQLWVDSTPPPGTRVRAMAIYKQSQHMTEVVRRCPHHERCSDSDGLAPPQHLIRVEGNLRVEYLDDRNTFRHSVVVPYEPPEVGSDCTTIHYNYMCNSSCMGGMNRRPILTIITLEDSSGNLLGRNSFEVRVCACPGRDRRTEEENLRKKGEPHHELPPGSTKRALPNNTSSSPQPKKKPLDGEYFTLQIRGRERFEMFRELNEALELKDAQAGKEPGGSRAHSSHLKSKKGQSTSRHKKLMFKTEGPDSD
Chain of Nuclear receptor subfamily 1 group I member 2 (Homo sapiens) (O75469 whole entry, looked up, the tested form may be a part): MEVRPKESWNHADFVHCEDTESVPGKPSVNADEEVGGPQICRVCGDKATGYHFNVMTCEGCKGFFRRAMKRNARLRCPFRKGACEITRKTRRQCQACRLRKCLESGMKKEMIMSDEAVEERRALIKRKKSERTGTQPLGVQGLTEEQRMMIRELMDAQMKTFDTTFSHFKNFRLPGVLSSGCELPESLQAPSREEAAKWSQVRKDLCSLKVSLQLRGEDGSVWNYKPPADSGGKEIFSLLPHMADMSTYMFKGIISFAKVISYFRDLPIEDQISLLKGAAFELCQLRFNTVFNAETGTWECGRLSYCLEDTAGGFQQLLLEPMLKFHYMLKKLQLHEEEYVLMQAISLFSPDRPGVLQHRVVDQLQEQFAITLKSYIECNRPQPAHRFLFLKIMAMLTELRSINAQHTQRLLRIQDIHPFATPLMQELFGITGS
Chain of Myc proto-oncogene protein (Homo sapiens) (P01106 whole entry, looked up, the tested form may be a part): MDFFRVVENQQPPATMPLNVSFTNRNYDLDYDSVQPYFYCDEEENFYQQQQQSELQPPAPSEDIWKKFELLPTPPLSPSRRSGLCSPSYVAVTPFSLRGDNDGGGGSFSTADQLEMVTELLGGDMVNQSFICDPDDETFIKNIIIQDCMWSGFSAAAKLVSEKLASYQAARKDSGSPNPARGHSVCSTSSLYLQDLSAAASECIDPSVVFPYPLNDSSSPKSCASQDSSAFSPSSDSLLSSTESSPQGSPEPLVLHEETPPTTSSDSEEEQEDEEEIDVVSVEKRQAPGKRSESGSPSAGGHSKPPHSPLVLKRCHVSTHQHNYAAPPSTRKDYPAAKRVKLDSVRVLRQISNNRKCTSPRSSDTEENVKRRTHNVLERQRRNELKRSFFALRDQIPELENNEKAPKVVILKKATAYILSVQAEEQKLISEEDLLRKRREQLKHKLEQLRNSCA
Chain of human Retinoic Acid Receptor gamma (RARg), RARG (gene 5916) (P13631 whole entry, looked up, the tested form may be a part): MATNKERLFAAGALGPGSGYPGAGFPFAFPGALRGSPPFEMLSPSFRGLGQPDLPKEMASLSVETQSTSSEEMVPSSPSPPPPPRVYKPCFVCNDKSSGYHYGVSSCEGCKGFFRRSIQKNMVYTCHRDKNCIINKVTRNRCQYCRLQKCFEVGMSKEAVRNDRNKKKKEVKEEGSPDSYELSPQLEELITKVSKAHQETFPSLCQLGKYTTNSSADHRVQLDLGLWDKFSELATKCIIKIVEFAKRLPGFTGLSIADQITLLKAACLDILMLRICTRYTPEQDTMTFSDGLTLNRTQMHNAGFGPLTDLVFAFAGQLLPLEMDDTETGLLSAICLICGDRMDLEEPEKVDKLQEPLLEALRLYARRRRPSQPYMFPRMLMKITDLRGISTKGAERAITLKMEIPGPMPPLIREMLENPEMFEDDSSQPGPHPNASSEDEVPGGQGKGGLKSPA
Chain of human Retinoic Acid Receptor beta (RARb), RARB (gene 5915) (P10826 whole entry, looked up, the tested form may be a part): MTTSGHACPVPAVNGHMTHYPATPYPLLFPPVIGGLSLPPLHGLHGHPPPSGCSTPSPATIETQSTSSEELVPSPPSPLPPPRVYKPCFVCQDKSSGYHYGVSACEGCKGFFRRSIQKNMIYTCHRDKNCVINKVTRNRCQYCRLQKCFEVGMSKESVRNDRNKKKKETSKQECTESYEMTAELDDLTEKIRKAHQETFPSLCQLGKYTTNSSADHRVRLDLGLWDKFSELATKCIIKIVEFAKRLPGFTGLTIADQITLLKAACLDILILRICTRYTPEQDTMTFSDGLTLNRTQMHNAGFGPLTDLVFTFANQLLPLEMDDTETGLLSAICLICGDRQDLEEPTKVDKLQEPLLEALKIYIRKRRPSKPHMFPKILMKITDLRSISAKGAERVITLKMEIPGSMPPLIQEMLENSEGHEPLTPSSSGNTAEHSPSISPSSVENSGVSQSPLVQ
Chain of Retinoic acid receptor alpha (Homo sapiens) (P10276 whole entry, looked up, the tested form may be a part): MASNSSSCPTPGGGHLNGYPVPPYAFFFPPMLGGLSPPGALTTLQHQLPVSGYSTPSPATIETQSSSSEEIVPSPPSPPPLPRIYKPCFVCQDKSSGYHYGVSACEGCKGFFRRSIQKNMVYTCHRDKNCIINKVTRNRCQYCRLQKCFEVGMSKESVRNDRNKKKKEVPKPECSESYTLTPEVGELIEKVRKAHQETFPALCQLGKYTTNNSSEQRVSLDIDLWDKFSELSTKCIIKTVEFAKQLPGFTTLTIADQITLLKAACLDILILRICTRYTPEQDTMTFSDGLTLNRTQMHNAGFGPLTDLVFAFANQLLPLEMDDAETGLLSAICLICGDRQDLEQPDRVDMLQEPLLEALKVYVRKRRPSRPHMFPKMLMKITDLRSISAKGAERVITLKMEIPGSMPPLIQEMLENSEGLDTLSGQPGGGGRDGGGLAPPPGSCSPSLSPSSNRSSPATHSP

Nc1ccc(-c2ccc(N)cc2)cc1
not listed: [15] | [16] | [17] | [18] | [19] | [20]
inactive: all other assays above

O=C(O)C(F)(F)C(F)(F)C(F)(F)C(F)(F)C(F)(F)F
active: [16] 36.7 µM and 70.9 µM
not listed: [10] | [14] | [19] | [20]
inactive: all other assays above

CCOP(=S)(OCC)SCSC(C)(C)C
active: [4] 67 µM | [11] 29.3 µM | [13] 3.49 µM and 2.9 µM
inactive: [1] | [2] | [3] | [4] | [5] | [6] | [19] | [15] | [7] | [8] | [17] | [9] | [12]

Cc1cc2c3c(c1)C(c1ccccc1)=N[C@@H](NC(=O)c1ccncc1)C(=O)N3CC2
active: [4] 96.6 µM | [5] 74 µM | [12] 1.71 µM | [13] 2.54 µM
not listed: [15] | [18] | [19] | [20]
inactive: all other assays above

CC(c1ccc(O)cc1)(c1ccc(O)cc1)c1ccc(O)cc1
inactive: [2] | [3] | [17] | [9] | [12]
active: [1] 20.2 µM | [20] 18.9 µM | [4] 19.6 µM | [5] 11.1 µM | [6] 11.1 µM | [7] 29.8 µM | [8] 31.4 µM | [11] 28 µM | [13] 2.93 µM
